± gives the standard deviation.
system: MILI (PIWIL2) piRISC loaded with piRNA #1 (26 nt); test: pre-steady-state target cleavage rate (min^-1); guide: piRNA #1 5'p-UGAGGUAGUAGGUUGUAUAGUAUCCA; MIWI and MILI are mouse PIWI proteins and EfPiwi is from a freshwater sponge; tags in brackets are library labels; higher = faster piRNA-guided slicing of the target; conditions: auxiliary factor: 500 nM mouse GTSF1
Method in brief: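 In Cleave-'n-Seq, a transcribed, DNA-blocked target RNA library (0.1 nM) was combined with 1 nM active affinity-purified piRISC bearing one synthetic guide, with or without 500 nM GTSF1 partner protein. Reactions ran in HEPES–potassium acetate buffer at 33 °C for 0–8 or 0–960 min. Uncleaved targets were sequenced and normalised to depth and to weakly complementary targets, three trials were pooled, and k3 was capped at 0.0001 min^-1. The pre-steady-state cleavage rate was obtained by fitting a burst-and-steady-state model.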

| Sequence | pre-steady-state target cleavage rate |
| --- | --- |
| GGAGACCUAACUAUACAACCUACUUCCACA | 0.0458 ± 0.022 |
| GGAGACCUAACUAUACAAGCAACUACCUCA | 0.00654 ± 0.0041 |
| GGAGACCUAUGAUUACAAGCUACUUCCUCA | 0.0143 ± 0.0037 |
| GGAGACCUAUCUAUUCAACCUAGUACCUCA | 0.00955 ± 0.0033 |
| GGAGACGAUUCUAUACAACGUACUACCUCA | 0.0237 ± 0.0031 |
| GGAGACCUAUGAUAUGUUCCUUCUACCACA | < 0.0001 |
| GGAGAGGAUACUUUACAACCUACUACCUCA | 0.172 ± 0.011 |
| GGAGACGAUACUAUAGUUCCUACUACCUCA | 0.161 ± 0.012 |
| GGAGACCUAUGAUAUGUUGGUACUACCAGA [g4:g10:cont:t1A] | < 0.0001 |
| GGAGACCUAUGAUAUGUACCUACAAGCUCA | < 0.0001 |
| GGAGACCUAUGUUUACAACCUACUACCUGA | 0.00584 ± 0.0023 |
| GGAGACCUUACUAUACAACCUACAAGCUCA | 0.103 ± 0.03 |
| GGAGACCAUACUAAACAACCUACUACCUGA | 0.13 ± 0.018 |
| GGAGACCUAACAUUACAACCUACUACCUCA | 0.0283 ± 0.0089 |
| GGAGACCUUACUAUACAACCUACUUCCACA | 0.0518 ± 0.013 |
| GGAGACCUAACUUUACAACCUACAACCUCA | 0.0823 ± 0.027 |
| GGAGACCUAUGAAUUCAACCUACUACCUCA | 0.00274 ± 0.0019 |
| GGAGACCUUACUUAACAACCUACUACCUCA | 0.101 ± 0.016 |
| GGAGACCUAUGUAUACAACCUACUACGACA | 0.0279 ± 0.0061 |
| GGAGACCUAUGAUAUGUUGCUACUAGGACA | < 0.0001 |

| Sequence | pre-steady-state target cleavage rate |
| --- | --- |
| GGAGACGAUACUUUACAACCUACUACCACA | 0.2 ± 0.025 |
| GGAGACCAUACUAUACAUGGUACUACCUCA | 0.00626 ± 0.0026 |
| GGAGACCUAUGAUAUGUUGCUACUCCCUCA | < 0.0001 |
| GGAGACCUAUGAUUUCAAGCUACUACCUCA | 0.00713 ± 0.0026 |
| GGAGACCUUACUAUACAACCUACAUGGAGA [g8:g22:cont:t1A] | 0.00299 ± 0.0029 |
| GGAGACCUAUGUAAACAAGCUACUACCUCA | 0.0459 ± 0.0073 |
| GGAGACCUAUCUAGACAACCUACUACCUCA | 0.103 ± 0.016 |
| GGAGACCUAACUAUACAACCUACUAGCCUCA | 0.186 ± 0.035 |
| GGAGACCUAACUAUACAACGUACAACCUCA | 0.0148 ± 0.005 |
| GGAGACCUAUGUAUACAACCUACAUACCUCA | 0.043 ± 0.0061 |
| GGAGACCUAUGUAUACAACCUACUACAUCA | 0.0269 ± 0.0059 |
| GGAGACCUUACUUUACUACCUACUACCUCA | 0.0948 ± 0.01 |
| GGAGACCUUAGUAUACAACCUACUAGCUCA | 0.00944 ± 0.0043 |
| GGAGACCUAUGAAUACAACCUACUGCCUCA | 0.0052 ± 0.0029 |
| GGAGACCAAACUAUAGAACCUACUACCUCA | 0.13 ± 0.028 |
| GGAGACCUAUGAUUCACAACCUACUACCUCA | 0.00321 ± 0.0032 |
| GGAGACCUAUGAUAUGUAGGAACUACCUCA | < 0.0001 |
| GGAGACCUAAGUAUACAUCCUACUACCUCA | 0.0911 ± 0.0089 |
| GGAGACCUAUCUAUACAAGCUACAACCUCA | 0.169 ± 0.015 |
| GGAGACCUAUGAUAACAACCUACUACCUUA | 0.00415 ± 0.003 |

Reference: the supplement of paper PMC10338343
